From PubChem BioAssay AID1159580 (chemical genetic matrix, 2015)
In all, about 5,500 compounds went through this assay and about 2,000 (36%) were called active. Another 18% or so got no clear call; they are omitted. This is one part of the list. Values without a mark were called inactive. No stated cut-off is given here; in the data, active means normalized growth mostly below about 0.91 (no sharp cut-off); inconclusive means no clear call, values can overlap the other calls; inactive means mostly above about 0.92.

Assay: chemical genetic growth profiling, strain panel (AID 1159580);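 further: tested at 20 µM; growth read once vehicle control cultures reached saturation at 30 °C; 1 = growth at the plate median or of vehicle wells; lower values mean less growth of the strain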
Conditions: growth OD

## O=S1OCC2C(CO1)C1(Cl)C(Cl)=C(Cl)C2(Cl)C1(Cl)Cl (centres undefined)
S. cerevisiae deletion strains, locus YJR043C, strain POL32, active compounds read low
  normalized growth: 0.96
S. cerevisiae deletion strains, locus YJR075W, strain HOC1, active compounds read low
  normalized growth: 0.986
S. cerevisiae deletion strains, locus YKL009W, strain mrt4, active compounds read low
  normalized growth: 0.947
S. cerevisiae deletion strains, locus YKL068W, active compounds read low
  normalized growth: 0.964
S. cerevisiae deletion strains, locus YKL085W, strain MDH1 (second series), active compounds read low
  normalized growth: 0.982
S. cerevisiae deletion strains, locus YKL085W, strain MDH1, active compounds read low
  normalized growth: 0.982
S. cerevisiae deletion strains, locus YKL160W, strain elf1, active compounds read low
  normalized growth: 0.953
S. cerevisiae deletion strains, locus YKL190W, strain CNB1, active compounds read low
  normalized growth: 1
S. cerevisiae deletion strains, locus YKR001C, strain vps1, active compounds read low
  normalized growth: 0.975
S. cerevisiae deletion strains, locus YKR026C, strain gcn3, active compounds read low
  normalized growth: 0.987
S. cerevisiae deletion strains, locus YKR091W, strain srl3, active compounds read low
  normalized growth: 0.991
S. cerevisiae deletion strains, locus YLL001W, strain dnm1, active compounds read low
  normalized growth: 0.99
S. cerevisiae deletion strains, locus YLL026W, active compounds read low
  normalized growth: 1
S. cerevisiae deletion strains, locus YLL041C, strain sdh2, active compounds read low
  normalized growth: 0.992
S. cerevisiae deletion strains, locus YLR027C, strain aat2, active compounds read low
  normalized growth: 0.961
S. cerevisiae deletion strains, locus YLR039C, strain RIC1, active compounds read low
  normalized growth: 1.06
S. cerevisiae deletion strains, locus YLR058C, strain SHM2, active compounds read low
  normalized growth: 0.979
S. cerevisiae deletion strains, locus YLR102C, strain apc9, active compounds read low
  normalized growth: 0.973
S. cerevisiae deletion strains, locus YLR221C, strain rsa3, active compounds read low
  normalized growth: 0.931
S. cerevisiae deletion strains, locus YLR258W, strain gsy2, active compounds read low
  normalized growth: 0.973
S. cerevisiae deletion strains, locus YLR262C, strain YPT6 (second series), active compounds read low
  normalized growth: 1.06
S. cerevisiae deletion strains, locus YLR262C, strain YPT6, active compounds read low
  normalized growth: 1.05
S. cerevisiae deletion strains, locus YLR268W, strain sec22, active compounds read low
  normalized growth: 0.97
S. cerevisiae deletion strains, locus YLR320W, strain mms22, active compounds read low
  normalized growth: 0.961
S. cerevisiae deletion strains, locus YLR330W, strain CHS5, active compounds read low
  normalized growth: 0.984
S. cerevisiae deletion strains, locus YLR342W, strain FKS1 (second series), active compounds read low
  normalized growth: 0.872
S. cerevisiae deletion strains, locus YLR342W, strain FKS1, active compounds read low
  normalized growth: 0.991
S. cerevisiae deletion strains, locus YLR357W, strain rsc2, active compounds read low
  normalized growth: 0.996
S. cerevisiae deletion strains, locus YLR370C, strain arc18, active compounds read low
  normalized growth: 0.997
S. cerevisiae deletion strains, locus YLR371W, strain rom2, active compounds read low
  normalized growth: 0.949
S. cerevisiae deletion strains, locus YLR384C, strain iki3, active compounds read low
  normalized growth: 1
S. cerevisiae deletion strains, locus YLR418C, strain cdc73, active compounds read low
  normalized growth: 0.946
S. cerevisiae deletion strains, locus YML016C, strain PPZ1, active compounds read low
  normalized growth: 0.991
S. cerevisiae deletion strains, locus YML032C, strain rad52, active compounds read low
  normalized growth: 0.974
S. cerevisiae deletion strains, locus YML120C, strain ndi1, active compounds read low
  normalized growth: 0.983
S. cerevisiae deletion strains, locus YML124C, strain tub3, active compounds read low
  normalized growth: 0.976
S. cerevisiae deletion strains, locus YMR058W, strain fet3, active compounds read low
  normalized growth: 0.976
S. cerevisiae deletion strains, locus YMR078C, strain ctf18, active compounds read low
  normalized growth: 0.977
S. cerevisiae deletion strains, locus YMR125W, strain sto1, active compounds read low
  normalized growth: 0.998
S. cerevisiae deletion strains, locus YMR129W, active compounds read low
  normalized growth: 0.992
S. cerevisiae deletion strains, locus YMR205C, strain PFK2, active compounds read low
  normalized growth: 0.91
S. cerevisiae deletion strains, locus YMR223W, strain ubp8, active compounds read low
  normalized growth: 0.955
S. cerevisiae deletion strains, locus YMR231W, strain pep5, active compounds read low
  normalized growth: 0.97
S. cerevisiae deletion strains, locus YMR263W, strain SAP30, active compounds read low
  normalized growth: 0.946
S. cerevisiae deletion strains, locus YMR307W, strain GAS1, active compounds read low
  normalized growth: 0.978
S. cerevisiae deletion strains, locus YNL067W, strain RPL9B, active compounds read low
  normalized growth: 0.981
S. cerevisiae deletion strains, locus YNL071W, strain lat1, active compounds read low
  normalized growth: 0.966
S. cerevisiae deletion strains, locus YNL128W, strain TEP1, active compounds read low
  normalized growth: 0.975
S. cerevisiae deletion strains, locus YNL153C, strain GIM3, active compounds read low
  normalized growth: 0.987
S. cerevisiae deletion strains, locus YNL209W, strain ssb2, active compounds read low
  normalized growth: 0.991
S. cerevisiae deletion strains, locus YNL233W, strain BNI4, active compounds read low
  normalized growth: 1
S. cerevisiae deletion strains, locus YNL248C, strain rpa49, active compounds read low
  normalized growth: 0.992
S. cerevisiae deletion strains, locus YNL250W, strain rad50, active compounds read low
  normalized growth: 0.957
S. cerevisiae deletion strains, locus YNL271C, strain bni1, active compounds read low
  normalized growth: 0.971
S. cerevisiae deletion strains, locus YNL298W, strain CLA4, active compounds read low
  normalized growth: 0.946
S. cerevisiae deletion strains, locus YNL307C, strain MCK1, active compounds read low
  normalized growth: 0.885 (active)
S. cerevisiae deletion strains, locus YNL322C, strain KRE1 (second series), active compounds read low
  normalized growth: 0.986
S. cerevisiae deletion strains, locus YNL322C, strain KRE1, active compounds read low
  normalized growth: 0.978
S. cerevisiae deletion strains, locus YNR049C, strain mso1, active compounds read low
  normalized growth: 0.997
S. cerevisiae deletion strains, locus YNR052C, strain pop2, active compounds read low
  normalized growth: 0.968
S. cerevisiae deletion strains, locus YOL006C, strain TOP1, active compounds read low
  normalized growth: 0.822
S. cerevisiae deletion strains, locus YOL012C, strain htz1
  normalized growth: 0.777
S. cerevisiae deletion strains, locus YOL147C, strain pex11, active compounds read low
  normalized growth: 0.991
S. cerevisiae deletion strains, locus YOR001W, strain rrp6, active compounds read low
  normalized growth: 0.978
S. cerevisiae deletion strains, locus YOR061W, strain CKA2, active compounds read low
  normalized growth: 0.987
S. cerevisiae deletion strains, locus YOR069W, strain VPS5, active compounds read low
  normalized growth: 0.979
S. cerevisiae deletion strains, locus YOR070C, strain gyp1, active compounds read low
  normalized growth: 0.979
S. cerevisiae deletion strains, locus YOR080W, strain dia2, active compounds read low
  normalized growth: 0.991
S. cerevisiae deletion strains, locus YOR083W, strain WHI5, active compounds read low
  normalized growth: 0.942
S. cerevisiae deletion strains, locus YOR106W, strain vam3, active compounds read low
  normalized growth: 0.884
S. cerevisiae deletion strains, locus YOR136W, strain idh2, active compounds read low
  normalized growth: 0.98
S. cerevisiae deletion strains, locus YOR144C, strain elg1, active compounds read low
  normalized growth: 0.984
S. cerevisiae deletion strains, locus YOR184W, strain ser1, active compounds read low
  normalized growth: 0.887
S. cerevisiae deletion strains, locus YOR265W, strain rbl2, active compounds read low
  normalized growth: 0.993
S. cerevisiae deletion strains, locus YOR270C, strain vph1, active compounds read low
  normalized growth: 0.633 (active)
S. cerevisiae deletion strains, locus YOR290C, strain snf2, active compounds read low
  normalized growth: 0.937
S. cerevisiae deletion strains, locus YOR316C, strain cot1, active compounds read low
  normalized growth: 0.975
S. cerevisiae deletion strains, locus YPL051W, strain arl3, active compounds read low
  normalized growth: 0.988
S. cerevisiae deletion strains, locus YPL055C, strain LGE1, active compounds read low
  normalized growth: 0.974
S. cerevisiae deletion strains, locus YPL078C, strain atp4, active compounds read low
  normalized growth: 0.987
S. cerevisiae deletion strains, locus YPL106C, strain sse1, active compounds read low
  normalized growth: 0.993
S. cerevisiae deletion strains, locus YPL240C, strain hsp82, active compounds read low
  normalized growth: 0.991
S. cerevisiae deletion strains, locus YPL241C, strain CIN2, active compounds read low
  normalized growth: 0.985
S. cerevisiae deletion strains, locus YPR119W, strain clb2, active compounds read low
  normalized growth: 0.976
S. cerevisiae deletion strains, locus YPR141C, strain kar3, active compounds read low
  normalized growth: 0.98
S. cerevisiae deletion strains, locus YPR163C, strain tif3, active compounds read low
  normalized growth: 0.978
S. cerevisiae deletion strains, locus YPR167C, strain met16, active compounds read low
  normalized growth: 0.971
S. cerevisiae deletion strains, strain wtn01, active compounds read low
  normalized growth: 0.954
S. cerevisiae strains, strain wild type, active compounds read low
  normalized growth: 0.987
